Several values for one entry are separate records, joined by “and”; a condition that tells them apart may be missing. Identical values can stand only once. For part of these data: Results with a measured potency or affinity are listed apart. The source holds several records for some structures; these can differ, active in one and inactive in another. Activity calls are given as the source filed them. Cut-off read from the data, not from the text of the source, unless noted: active = parasite load remaining mostly below about 12% (no sharp cut-off); inactive = mostly above about 10%. Bridge positions count the residues as written; N and C are the ends. Square brackets hold non-standard residues; d marks the D form. Peptide text beside a SMILES is read from it. * marks the point of attachment. Heptanoyl(6-Me) = CC(C)CCCCC(=O)*; Dab = NCC[CH](N)C(=O)O
Assays:
[1] = blockers of polyQ-driven CASP3 activation – cell-based (AID 1583); settings: polyglutamine-induced caspase-3 activation, cell assay; stronger effect = higher value;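 tested at 10 µM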
[2] = yeast 75Q aggregation reduction – 75Q-TubU reporter (AID 1593); settings: Yeast 75Q polyglutamine aggregation reporter
[3] = restoration of touch response, mutant HTT neurons – whole organism, C. elegans mechanosensory neurons, N-terminal huntingtin (AID 1599); settings: C. elegans polyQ-huntingtin mechanosensory neurons, stronger effect = higher value
[4] = blockers of cytochrome c efflux from mitochondria – biochemical, purified mitochondria (AID 1603); settings: stronger effect = lower value;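 note: mouse liver mitochondria challenged with calcium chloride; signal normalized to the plate average as 100%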
[5] = polyglutamine aggregate formation blockers (AID 1604); settings: polyglutamine-induced protein aggregation inhibition assay; stronger effect = higher value; tested at 2.5 µM
[6] = glutamate transport activators, MN-1 cells, MN-1 cell line (AID 1612); settings: MN-1 motor neuron cells, stronger effect = higher value;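 note: tested at 1 µM final; 0% = mean of DMSO vehicle wells on each plate; positive means more glutamate uptake than control and negative means less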
[7] = 75Q-TubH aggregate inhibition, S. cerevisiae, yeast (AID 1616); settings: S. cerevisiae 75Q-TubH polyglutamine aggregation suppression; stronger effect = higher value
[8] = P. berghei load reduction in hepatocytes – cell-based, HepG2, luciferase luminescence, HepG2 viability, primary screen (AID 624349);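 note: 100% = mean of DMSO negative control wells on the same plate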; settings: P. berghei liver stage in HepG2, luciferase luminescence, concentration not given here; parasite load remaining: stronger effect = lower value; viability: measured here: HepG2 viability without parasites
[9] = EMT-state selective cytotoxicity in co-culture – imaging, PC-3E GFP, TEM4-18 mCherry, primary screen (AID 1345086;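 active = compounds killing one labelled cell type while sparing the other, by normalised counts and ratio limits, not self-fluorescent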;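 for all read-outs here: cells exposed to compound for 72 h before imaging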;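 for red/green cell ratio (normalised): normalised mesenchymal count divided by normalised epithelial count so high means epithelial killing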); settings: PC-3E GFP / TEM4-18 mCherry co-culture, imaging cell counts, at 1 µM; for red/green cell ratio (normalised): actives lie on both sides, counts scaled to control wells, 1 = unselective
[10] = viability loss with induced miR-34 in A549 – imaging, A549 dox-inducible miR-34, nuclei and caspase counts, primary screen (AID 1347080;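 active = compounds whose cell count with miR-34 switched on is under 0.7 times the count with it off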); settings: A549 miR-34 inducible, Hoechst nuclei count, 48 h
[11] = GFP-Q80 aggregate reduction, neuronal-like cells, cell-based, NGF-treated PC12, GFPQ80 (AID 1614); settings: PC12 NGF-treated GFP-polyQ80 inclusion reduction;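 note: lower means fewer inclusions and 0 means no inclusions at all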
[12] = tested on: Hepatitis C virus NS3 helicase; experiment: blockers of NS3h binding to ssDNA – biochemical, fluorescence polarization, LOPAC1280 library, primary screen (AID 687035; in the data active = inhibition above about 37%); settings: Purified HCV NS3 helicase, Cy5-dT15 ssDNA binding fluorescence polarization; stronger effect = higher value; concentration not given here
[13] = compounds altering Cy5-DNA-NS3h complex signal – biochemical, LOPAC1280, artefact control for HCV NS3 helicase inhibitor project (AID 687037; call rule not given here); settings: Cy5-DNA-NS3h complex fluorescence interference counterscreen
[14] = compounds altering viability of human ES cells (AID 493140; call rule not given here;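 note: cells exposed to compounds for four days before counting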); settings: human embryonic stem cell survival screen; stronger effect = higher value
[15] = measured here: epithelial PC-3E GFP cell survival
[16] = measured here: mesenchymal TEM4-18 mCherry cell survival
[17] = stronger effect = lower value, cell number ratio, induced over uninduced
[18] = measured here: relative caspase fold change +Dox/-Dox
[19] = measured here: total cells with miR-34 induction, stronger effect = lower value
[20] = measured here: total cells without miR-34 induction

SMILES	inhibition [1]	score [2]	rescue above control [3]	cytochrome c release ratio [4]	inhibition of aggregation [5]	glutamate uptake change [6]	aggregation suppression score [7]	parasite load remaining [8]	viability [8]	red/green cell ratio (normalised) [9]	normalised cell number [9, 15]	normalised cell number [9, 16]	fold change [10, 17]	fold change [10, 18]	cell count [10, 19]	cell count [10, 20]	inclusion score [11]	inhibition [12]	fluorescence ratio (interference) [13]	survival [14]
C[C@H](CCC(=O)O)[C@H]1CCC2C3C(CC[C@@]21C)[C@@]1(C)CC[C@@H](O)C[C@H]1C[C@H]3O (some centres undefined)	13.5%	-0.55	-0.69	0.92	21.1%	-19.3%	0.165	96.5% (inactive) and 33.9% (inactive)	70.7% and 87%	1.27 (inactive)	0.99	1.25	0.893 (inactive)	3.03	10800	12100				
CN(C)CCCO[C@H]1[C@@H](C(O)CO)OC2OC(C)(C)O[C@@H]21 (some centres undefined)	13.5%	1.28	-9.95	1.02	85.9%	-4%	1.2	121% (inactive) and 48% (inactive)	87.2% and 101%	0.97 (inactive)	0.98	0.95	0.948 (inactive)	2.91	12000	12700	2			
CC[C@H]1CN2CCc3cc(OC)c(OC)cc3C2C[C@@H]1CC1NCCc2cc(OC)c(OC)cc21 (some centres undefined)	43.8%	1.69	-0.41	1.03	67.5%	-39.3%	1.03	-0.06% (active) and -0.06% (inactive)	69.1% and 43.7%	0.69 (inactive)	0.22	0.15	1.07 (inactive)	1.51	2470	2320				
NC(N)=N/N=C\c1c(Cl)cccc1Cl	-8.15%	1.22	-12.2	1.41	61%	33.9%	0.91	56% (inactive) and 40.7% (inactive)	69.3% and 86.4%	1.13 (inactive)	1.05	1.18	0.816 (inactive)	0.826	8780	10800	2	0% (inactive)	1 (inactive)	
CC(=O)O[C@H]1C[C@@]2(C)[C@@H](C[C@@H](O)C3[C@]2(C)CC[C@H]2[C@H](C)[C@H](O)CC[C@]32C)/C1=C(/CCC=C(C)C)C(=O)O (some centres undefined)	8.99%	1.55	-0.35	1.24	12.1%	11.6%	1.1	99.6% (inactive) and 102% (inactive)	71.9% and 91.9%	1.29 (inactive)	1.06	1.36	0.927 (inactive)	1.7	11800	12700	2			
NC[C@@H]1O[C@H](O[C@@H]2[C@@H](CO)OC(O[C@@H]3[C@@H](O)[C@H](N)C[C@H](N)[C@H]3OC3O[C@H](CN)[C@@H](O)[C@H](O)[C@H]3N)[C@@H]2O)[C@H](N)[C@@H](O)[C@@H]1O (some centres undefined)	-14.5%	0.97	4.93	0.82	43.7%	-6.09%	1.49	59.3% (inactive)	91.2%	0.97 (inactive)	1.02	0.98	0.934 (inactive)	0.542	12000	12900	2			
C[C@]12CCC3c4ccc(O)cc4CCC3C1C[C@@H](O)[C@@H]2O (some centres undefined)	-10.9%	0.64	0.35	0.85	84.5%	-5.15%	0.718	84.5% (inactive) and 67.1% (inactive)	72.3% and 96.2%	0.95 (inactive)	1	0.95	0.868 (inactive)	1.18	11100	12800	2			
CCCCCC(=O)O[C@]1(C(C)=O)CCC2C3CCC4=CC(=O)CC[C@]4(C)C3CC[C@@]21C (some centres undefined)	18.1%	-0.83	-3.14	0.32	35%	9.62%	0.43	13.1% (inactive) and 0.105% (inactive)	72.1% and 76.8%	1.01 (inactive)	1.08	1.09	0.912 (inactive)	1.72	7140	7840				
CC(=O)[C@@]1(O)CCC2C3C[C@H](C)C4=CC(=O)C=CC4(C)[C@@]3(F)[C@@H](O)C[C@@]21C (some centres undefined)	8.98%	1.5	24.4	0.92	-25.4%	25.3%	1.45	116% (inactive) and 26.7% (inactive)	75.2% and 95.6%	1.21 (inactive)	1.18	1.43	0.851 (inactive)	3.38	7310	8590	3			
CC(CCC(=O)O)[C@H]1CCC2C3C(=O)C[C@@H]4CC(=O)CC[C@]4(C)C3CC(=O)[C@@]21C (some centres undefined)								50.2% (inactive)	81.3%	1.13 (inactive)	0.93	1.05	0.923 (inactive)	1.77	11900	12900				
CCCCCC(O)C1C(=O)OC(C)C(O)/C=C/C=C/C=C/C=C/C=C(\C)C(O)CC(O)CC(O)CC(O)CC(O)CC(O)CC1O (centres undefined)								18% (inactive)	94.9%	1.13 (inactive)	0.84	0.95	0.935 (inactive)	2.39	11500	12300				
COc1cc([C@@H]2c3cc4c(cc3C(O[C@@H]3O[C@@H]5CO[C@@H](c6cccs6)OC5[C@H](O)[C@H]3O)C3COC(=O)[C@@H]32)OCO4)cc(OC)c1O (some centres undefined)								111% (inactive) and 83.3% (inactive)	75.6% and 112%	1.33 (inactive)	0.27	0.36	0.795 (inactive)	3.39	3270	4110				
O=C(O)c1cc(O)c2c(c1)[C@@H]([C@H]1c3cc(C(=O)O)cc(O)c3C(=O)c3c(O[C@H]4O[C@H](CO)[C@@H](O)[C@H](O)[C@H]4O)cccc31)c1cccc(O[C@H]3O[C@H](CO)[C@@H](O)[C@H](O)[C@H]3O)c1C2=O								132% (inactive) and 77.3% (inactive)	80.8% and 104%	0.69 (inactive)	1.22	0.84	0.789 (inactive)	9.83	10200	12900				
CO/N=C(/C(=O)NC1C(=O)N2C(C(=O)OC(C)OC(C)=O)=C(COC(N)=O)CSC12)c1ccco1 (centres undefined)								60.6% (inactive)	138%	1.1 (inactive)	0.93	1.02	0.889 (inactive)	1.77	12300	13900				
CC(=O)Nc1cc2ccccc2oc1=O								90.5% (inactive)	77.8%	0.74 (inactive)	1.29	0.95	0.955 (inactive)	0.792	8640	9040				3.5 (inactive)
CCC(C)C1NC(=O)C(CCN)NC(=O)C(NC(=O)C(CCN)NC(=O)C(NC(=O)C(CCN)NC(=O)CCCCC(C)C)C(C)O)CCNC(=O)C(C(C)O)NC(=O)C(CCN)NC(=O)C(CCN)NC(=O)C(C(C)CC)NC1=O (centres undefined) ({Heptanoyl(6-Me)}-[Dab]T[Dab][Dab][Dab]II[Dab][Dab]T; lactam 4-C; configuration not given here)								49.5% (inactive)	98.1%	0.79 (inactive)	1.14	0.9	0.901 (inactive)	3.33	12400	13800				
CC1=C(C(=O)O)N2C(=O)[C@@H](NC(=O)[C@H](N)C3=CCC=CC3)C2SC1 (some centres undefined)								74.8% (inactive) and 68.7% (inactive)	77.3% and 102%	1 (inactive)	1.13	1.14	0.89 (inactive)	4.9	11000	12400				
CC(C)(C)NC(=O)[C@H]1CCC2C3CCC4NC(=O)C=C[C@]4(C)C3CC[C@@]21C (some centres undefined)								30.5% (inactive)	97.9%	1.12 (inactive)	0.62	0.69	0.895 (inactive)	2.7	11000	12300				
O=C(O)C1=C(CSc2nnnn2CS(=O)(=O)O)CS[C@@H]2C(NC(=O)[C@H](O)c3ccccc3)C(=O)N12 (some centres undefined)								57.8% (inactive)	103%	0.95 (inactive)	1.08	1.03	0.834 (inactive)	4.26	10700	12900				
CC1(C)O[C@@H]2CC3C4C[C@H](F)C5=CC(=O)C=C[C@]5(C)[C@@]4(F)[C@@H](O)C[C@]3(C)[C@]2(C(=O)CO)O1 (some centres undefined)								74.8% (inactive)	92.9%	1.12 (inactive)	1.2	1.35	0.898 (inactive)	0.891	7030	7830				
C/C=C\C1=C(C(=O)O)N2C(=O)C(NC(=O)C(N)c3ccc(O)cc3)C2SC1 (centres undefined)								117% (inactive) and 53.4% (inactive)	69.3% and 102%	1.07 (inactive)	0.97	1.04	0.891 (inactive)	4.02	11600	13100				
CN[C@@H]1[C@@H](O[C@H]2O[C@H](CO)[C@@H](N)[C@H](O)[C@H]2O)O[C@H]2C[C@@H](N)[C@H](O[C@H]3[C@H](O)[C@@H](O)[C@H](N)C[C@@H]3N)O[C@@H]2[C@@H]1O								70.7% (inactive) and 61.8% (inactive)	108% and 98.4%	1.38 (inactive)	0.99	1.36	0.903 (inactive)	5.22	12300	13600				
CC(C)(C)NCC(O)COc1cccc2c1CCCC2=O (centres undefined)								76.4% (inactive)	103%	1.02 (inactive)	1.01	1.03	0.83 (inactive)	2.71	11300	13600				

Source: PubChem BioAssay
